High-throughput results deposited in PubChem by National Center for Advancing Translational Sciences (NCATS).
TDP43 rescue: rescues yeast growth from TDP-43 toxicity; TDP-43 expressing yeast growth rescue, BacTiter-Glo, 24 h; Potency, µM (top dose mostly 46.1 µM), inactives show at the highest dose growth rescue (activation), most hits filed as activators; 1.8% of 410,000 active; also: % of control where 0% means no effect; nearly all actives have a fitted effect of over 50% in size
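In this qHTS, compounds that restore growth of yeast expressing TDP-43 appear as activators. Cells (OD600=0.02, galactose medium, raffinose-pregrown) are incubated with compound 24 hr at 30 deg C and growth is quantified by BacTiter-Glo.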
Abeta rescue: A-beta toxicity reversal in yeast | yeast expressing A-beta42, growth rescue, OD600, 48 h; response scale: 0% DMSO, 100% iron-clioquinol control | Potency, µM (doses to about 46.1 µM), hits mostly activators | 0.063% of 410,000 active | AID 1347071; also: nearly all actives have a fitted effect of over 55% in size
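Yeast growth medium received pinned compounds, then yeast cells expressing toxic A-beta were added; plates incubated at 30 C for 48 hr. Growth read as absorbance at 600 nm, normalized to DMSO and equimolar FeCl3 plus clioquinol controls.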
FUS yeast rescue: rescues growth of FUS-expressing yeast; S. cerevisiae FUS-expressing, growth rescue, OD600, 24 h; 0.24% of 390,000 active; AID 1347120; Potency, µM (doses to about 76.6 µM), usual class: activators;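 also: plate controls were DMSO vehicle for no effect and reference control for full effect; nearly all actives have a fitted effect of over 55% in size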
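S. cerevisiae expressing FUS from galactose induction served as the toxicity model. Growth after 24hr at 30C, read as absorbance at 600 nm, indicates suppression of toxicity; compounds dosed at several concentrations.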
Chronic BCR inh: inhibitors of chronic active B-cell receptor signaling. ABC-DLBCL IkBa-CBG/CBR reporter, luminescence ratio, 4 h. AID 493014. 0.05% of 340,000 active. Potency, µM (titrated, usually from 46.1 µM), without a hit: at the top dose activity change, negative = inhibition, most hits filed as inhibitors; active = well fitted inhibition curve with a large enough effect in the signal ratio, with a control signal flat, not every such curve was filed as active; inconclusive = small, poorly fitted or top-dose-only effect, or effect the other way, or a change in a side signal; the % refers to the signal ratio;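 also: plate controls were basal doxycycline-induced cells for no effect and cells given 10 µM MG132 for full effect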
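Cell line TMD8 (human ABC DLBCL), stably expressing tet-inducible CBG68-IkBa fusion and CBR; IMDM/0.5% FBS; cpd up to 46 uM; dox induction, 4 h, 37C/5% CO2; dual luminescence; green/red ratio; MG132 control.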
uPA surface inh: cell surface uPA generation inhibition | cell surface uPA generation assay, qHTS | Potency, µM (highest dose often 38.3 µM), for inactives: at the top dose activity change, negative = inhibition, actives largely listed as inhibitors | 0.31% of 330,000 active; active = well fitted inhibition curve with a large enough effect; inconclusive = small, poorly fitted or top-dose-only effect; inactive = no such curve, though single readings can be large or run the other way; tested in mouse RAW 264.7 cells; also: % is scaled to controls: 0 for no effect and ±100 for the full control effect; nearly all actives have a fitted effect of over 55% in size
aSyn rescue: alpha-synuclein toxicity inhibition in yeast; Yeast expressing alpha-synuclein, growth rescue, BacTiter-Glo, 24 h; Potency, µM (highest dose often 46.1 µM), for the others: at the top dose growth rescue (activation), most hits filed as activators; 0.14% of 370,000 active; also: % of control where 0% means no effect; nearly all actives have a fitted effect of over 65% in size
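Readout is rescue of growth in alpha-synuclein-expressing yeast, so inhibitors of toxicity appear as activators. Growth after 24 hr at 30 deg C in galactose medium is quantified by luminescence.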
* hit, by the source's call; i = inactive; ? = inconclusive; · = no result given; [ ] = remark or other dose. In the library only some 2.3% were active in any assay of this set; here they are far more common. Unless noted, calls follow the shape of the dose curve; as a rule, active = well fitted curve in the direction sought with a large enough effect; inconclusive = small, poorly fitted or top-dose-only effect, or another doubt; inactive = no such curve, though single readings can be large; an effect the other way counts as inactive or inconclusive. Potency is read from the fitted curve at half-maximal effect.

SMILES	TDP43 rescue	Abeta rescue	FUS yeast rescue	Chronic BCR inh	uPA surface inh	aSyn rescue
Cc1ccc(CNC(=O)COC(=O)c2nc(-c3ccccc3)oc2C)cc1	35µM*	i	i	-7%	-3%	1%
COc1ccccc1OCCN1CSC(=S)N(C)C1	20µM*	i	i	0%	-16%	-67%
CC(C)Oc1ccc(F)cc1-c1cc(C(=O)NCc2cccs2)[nH]n1	35µM*	i	?	·	·	28%
Cc1ccc(/C(N)=N/OC(=O)c2cccs2)cc1	?	i	i	?	-8%	-59%
c1ccc(Cn2c(SCc3nc4ccccc4s3)nnc2-c2ccco2)cc1	14µM*	i	?	2%	6%	4%
Cc1cc(C)c(S(=O)(=O)NCCn2c(C)cc3ccccc32)c(C)c1	35µM*	7.9µM*	?	13%	14%	?
COc1ccc(/C=C2\SC(=O)NC2=S)cc1OC	8.9µM*	i	i	?	-12%	-16%
S=C1SCN(Cc2ccco2)CN1Cc1ccco1	?	i	i	?	-14%	-20%
COc1c(O)ccc2cnn(-c3ccccc3C)c(=O)c12	1%	i	?	1%	-4%	-1%
CCn1c2ccccc2c2cc(NC(=O)COC(=O)C3CCC(=O)N3)ccc21 (stereo unspecified)	4%	i	i	?	0%	-1%
COc1cccc(S(=O)(=O)NCc2ccc3c(c2)OCO3)c1	9%	i	i	3%	·	4%
CC(O)(c1cccc(F)c1)c1nc(-c2cccc(C(=O)O)c2)cs1 (stereo unspecified)	35µM*	i	i	·	·	7%
Cc1cccc(NNC(=S)Nc2c(C)cccc2C)c1	?	7.1µM*	i	?	4%	12%
COc1ccc(OC)c(CCNC(=O)Cn2ccc3cc(S(=O)(=O)N4CCCCC4)ccc32)c1	-2%	i	35µM*	·	·	·
O=C(NCCc1ccccc1)c1ccc2nc(N3CCOCC3)sc2c1	?	i	i	?	-1%	0%
O=C(/C=C/c1ccc2c(c1)OCO2)N1CCN(c2ccccc2F)CC1	35µM*	i	·	-4%	3%	5%
COCc1nn2c(N)c(C#N)cnc2c1-c1ccccc1	16%	i[9.22 µM]	?	0%	-11%	0%
CCN(CC)S(=O)(=O)c1cccc(NC(=O)c2cc3ccccc3o2)c1	?	i	i	?	0%	1%
Cc1cc(C)c(NC(=O)C2CCCN2CCOC(=O)c2cccc([N+](=O)[O-])c2)c(C)c1 (stereo unspecified)	-17%	i	i	?	-9%	-3%
O=C(NCCCN1CCN(c2ccc(F)cc2)CC1)c1sc2ncccc2c1-n1cccc1	-2%	i	i	·	·	·
Cc1cc(-c2nnc3n2N=C(c2ccccc2Br)CS3)n[nH]1	1%	?	i	-19%	4%	-1%
C#CCSc1nccc(-c2nn(-c3ccc(C)cc3)ccc2=O)n1	-15%	i	35µM*	-16%	-4%	5%
COC(=O)c1sc(NC(=O)c2c(-c3ccccc3)noc2C)nc1C	-4%	i	i	5%	1%	-1%
Nc1c2c(nc3ccn(Cc4ccccc4)c(=O)c13)CCC2	3%	i	i	3%	-1%	2%
CCC(Sc1nc2ccccc2s1)C(=O)Nc1nnc(C)s1 (stereo unspecified)	-11%	i	?	-5%	·	19%
COc1ccc([N+](=O)[O-])cc1NC(=O)C(C)OC(=O)CC1CCCC1 (stereo unspecified)	20µM*	i	?	-5%	1%	-10%[1.84 µM]
O=C(c1c[nH]c(C(=O)C(Cl)(Cl)Cl)c1)c1ccc(F)cc1Cl	8.9µM*	i	i	-14%	2%	-2%
COc1cc(C=O)ccc1OCc1cccc(Br)c1	20µM*	i	·	0%	-5%	14%
